Source: PubChem BioAssay (National Center for Advancing Translational Sciences (NCATS))
Pf growth 96h – Primary qHTS for delayed death inhibitors of the malarial parasite plastid, 96 hour incubation | P. falciparum luciferase reporter growth, 96 h | hit rate 6.9% among 320,000 | Potency, µM (top dose mostly 28.7 µM), actives largely listed as inhibitors
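Delayed-death screen, second-generation endpoint: infected erythrocytes, 2% hematocrit, 0.05% parasitemia final; 96 hours at 37 C, 5% CO2; luciferase detection reagent; luminescence decrease equals reduced growth.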
Shiga inhibitor – A qHTS for Small Molecule Inhibitors of Shiga Toxin; AID 2315, 2010; inhibition, % at 38.7 µM; Vero cells, Shiga toxin protein synthesis inhibition reporter; hit rate 9.2% among 290,000; in the data active = inhibition mostly above about 28%, no sharp cut-off; inactive = mostly below about 43%
CHX counter – Cycloheximide Counterscreen for Small Molecule Inhibitors of Shiga Toxin; max response, %; hit rate 12% among 300,000; cell reporter, cycloheximide protein synthesis inhibition counterscreen; AID 2314, 2010; in the data active = max response mostly above about 13%, no sharp cut-off; inactive = mostly below about 14%; note: read at 38.3 µM for the half of the compounds with a filed dose
Pf growth 48h – Primary qHTS for delayed death inhibitors of the malarial parasite plastid, 48 hour incubation; P. falciparum luciferase growth in erythrocytes, 48 h; Potency, µM (highest dose often 28.7 µM), hits mostly inhibitors; hit rate 5.9% among 310,000
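Luciferase-expressing P. falciparum in infected erythrocytes (2% hematocrit, 0.1% parasitemia final) in RPMI 1640/0.5% Albumax were exposed to compound for 48 hours at 37 C, 5% CO2; growth read as luminescence.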
Of the large screens only hits and unclear results are named; the others gave an inactive call. Hits are enriched below; roughly 21% of the tested compounds scored in any of these assays. Unless noted, calls come from the whole dose curve; as a rule, active = well fitted inhibition curve with a large enough effect; inconclusive = small, poorly fitted or top-dose-only effect, or another doubt; inactive = no such curve, though single readings can be large or run the other way.

CC(=O)c1ccc(NC(=O)c2cc(CC(C)C)on2)cc1	Shiga inhibitor active, CHX counter 18.1
O=C(CCCc1c[nH]c2ccccc12)Nc1ccc2ccccc2c1	Shiga inhibitor 68, CHX counter 38
CC1(C)C/C(=N\NC(=S)Nc2ccccc2F)c2cc(O)ccc2O1	Pf growth 96h 10µM, Pf growth 48h 13µM
CCOC(=O)Cc1csc(NC(=O)c2ccc3ccccc3n2)n1	none
Cc1cc(C(=O)NNc2ccc(Cl)cc2)no1	none
O=C(CSc1ccc(-c2cccnc2)nn1)N1CCCCC1	none
CCCCN1CC(=O)N2[C@H]3c4cc(C)ccc4OC[C@@H]3[C@H](C(=O)OCC)[C@]2(C)C1=O	Pf growth 96h inconclusive (no result: Shiga inhibitor, CHX counter)
CCC(=O)NCCCC[C@H](NC(=O)OCc1ccccc1)C(=O)Nc1ccc2c(C)cc(=O)oc2c1	none (no result: Pf growth 96h, Pf growth 48h)
COc1ccccc1N1CCN(Cc2ccc(OC)c(OC)c2OC)CC1	Pf growth 96h inconclusive (no result: Pf growth 48h)
CCOC(=O)Cc1csc(NC(=O)Cc2ccc(Br)cc2)n1	none
COc1ccc(CCC(=O)Nc2sccc2C#N)cc1	Shiga inhibitor 131, CHX counter 51
NC(=O)c1ccc(-c2noc(-c3ccccc3F)n2)cc1	none (no result: Shiga inhibitor, CHX counter)
O=C(CSc1ccc2nnc(-c3ccc(Cl)cc3)n2n1)N1CCCc2ccccc21	Pf growth 96h inconclusive, CHX counter 17
Cc1ccc(S(=O)(=O)N2CCC(=O)N(CCOCc3ccc(F)cc3)CC2)cc1	Pf growth 96h inconclusive
Cc1cc(C)c[n+](CC(=O)c2c(C)cc(C)c([N+](=O)[O-])c2C)c1	none
CCCCCN(C(=O)CCC(=O)OC(C)C(=O)Nc1cccc(C#N)c1)c1c(N)n(CCCC)c(=O)[nH]c1=O (stereo not given)	none (no result: Shiga inhibitor, CHX counter)
CNc1ccc(OC(F)F)cc1C(=O)c1ccccc1	none (no result: Pf growth 48h)
FC(F)(F)c1ccc(Sc2nnc(-c3cccs3)n2CC2CCCO2)nc1 (stereo not given)	none (no result: Pf growth 96h)
CS(=O)(=O)c1cnc(-c2cccnc2)nc1N	none
Cc1ccccc1-c1cc(C(=O)O)nn1CC1CC(c2cccc([N+](=O)[O-])c2)=NO1 (stereo not given)	Pf growth 96h inconclusive (no result: Shiga inhibitor, CHX counter)
COCC(C)n1c(C)cc(C(=O)COc2ccc(S(=O)(=O)N3CCOCC3)cc2Cl)c1C (stereo not given)	Pf growth 48h 13.1µM (no result: Pf growth 96h)
COc1ccc(NC(=O)CSCC(=O)Nc2sccc2C#N)cc1	none (no result: Shiga inhibitor, CHX counter)
CC(C)(C)C(=O)OC/C(N)=N/OC(=O)c1ccc(Cl)cc1	Pf growth 96h inconclusive, CHX counter 24, Pf growth 48h inconclusive
CN(C)/C=C/C(=O)c1cccc(Cl)c1	CHX counter 17
COCCn1c(C)c(C)c(S(=O)(=O)c2ccccc2)c1N	none
CCOC(=O)C1CCN(CC(O)COc2ccc(C(C)=O)cc2)CC1 (stereo not given)	Pf growth 96h 9.28µM (no result: Pf growth 48h)
Cc1ccc2scc(N3CCN(C)CC3)c(=O)c2c1	Shiga inhibitor 82.8, CHX counter 47.8 (no result: Pf growth 96h, Pf growth 48h)
N=C1S/C(=C\c2cn[nH]c2-c2ccc(F)cc2)C(=O)N1c1ccccc1F	Pf growth 96h inconclusive, CHX counter 20.0
O=C(Nc1ccccc1Cl)C1CCN(Cc2cnn(-c3ccccc3)c2-n2cccc2)CC1	CHX counter 27 (no result: Pf growth 96h, Pf growth 48h)
CCNC(=S)N/N=C(\C)c1ccc2ccccc2c1OC(F)F	Pf growth 96h inconclusive, Pf growth 48h 10µM
Cc1nc(C)n(CC(C)C(=O)N2CCN(S(=O)(=O)c3ccc(Cl)cc3)CC2)n1 (stereo not given)	none
COc1ccccc1CCNC(=O)C(=O)NCC1OCCCN1S(=O)(=O)c1cc(C)ccc1C (stereo not given)	Pf growth 96h inconclusive, Pf growth 48h inconclusive
Cc1c(-c2nc(-c3cccnc3)no2)cccc1[N+](=O)[O-]	CHX counter 23.6
CCOc1ccc(NC(=O)CC2C(=O)N(C)C(=S)N2Cc2ccc3c(c2)OCO3)cc1 (stereo not given)	Pf growth 96h inconclusive
CCc1ccc(NC2=CC(=O)C(=O)c3ccccc32)cc1	Pf growth 96h 0.0738µM, Pf growth 48h 0.0828µM (no result: Shiga inhibitor, CHX counter)
COc1cc(/C=N/NC(=O)c2ccncc2)ccc1OCC(=O)Nc1cccc([N+](=O)[O-])c1	none
Cc1cc(C)c(S(=O)(=O)Nc2ccc(N(C)C)cc2)c(C)c1-n1cnnn1	Shiga inhibitor 75.9, CHX counter 42.9
O=c1c(NCCc2ccc(Cl)cc2)c(-c2ccccc2)c1=O	Pf growth 96h inconclusive, Pf growth 48h inconclusive
COCCOC1CCN(Cc2cn(Cc3ccccc3)nc2-c2cc3ccccc3o2)CC1	Pf growth 48h inconclusive
CCOc1ccc2nc3sc(C(=O)N4CCOCC4)c(N)c3cc2c1	none
Cc1cc(C[n+]2cc(Cl)ccc2N)c2ncccc2c1	Pf growth 96h inconclusive, Pf growth 48h 13.1µM
CCc1cccc(CC)c1-n1c(SCc2cc(=O)n3ccsc3n2)nnc1-c1cccnc1	Pf growth 96h 10.4µM, Pf growth 48h 14.7µM
O=C1NC(c2cccc(Br)c2)=N/C1=C\c1ccco1	Shiga inhibitor 86, CHX counter 70
O=C(NC(Cc1ccccc1)C(=O)O)NC12CC3CC(CC(C3)C1)C2 (stereo not given)	Pf growth 96h inconclusive
COc1ccc(OC)c(NC(=O)CN2C(=O)C3(OCCCO3)c3ccccc32)c1	Pf growth 96h 5.2µM
Cc1ccc(C)c(N=Nc2ccc(O)c3ncccc23)c1	Pf growth 96h inconclusive, Shiga inhibitor 151, CHX counter 43, Pf growth 48h 2.1µM
COc1cc(NC(=O)CN(c2ccc(C)cc2)S(=O)(=O)c2c(C)noc2C)cc(OC)c1	Pf growth 96h inconclusive, Pf growth 48h inconclusive
NNc1cc(C(=O)O)ccc1Cl	none
